Molecules are shown by their SMILES. About 5,800 (36%) of roughly 16,000 compounds were called active. Roughly 23% stayed inconclusive and do not appear here. The list shows a part of the results. Unmarked numbers belong to inactive results. Calls come from the whole dose curve; as a rule, active = well fitted curve in the direction sought with a large enough effect; inconclusive = small, poorly fitted or top-dose-only effect, or effect the other way; inactive = no such curve, though single readings can be large or run the other way. Square brackets hold non-standard residues; d marks the D form. Peptide text beside a SMILES is read from it.

The AC50 is the concentration at which the activity in the assay is half-maximal.
% is set by controls: 0 for no effect and ±100 for the full control effect.

The target in this test is Cytochrome P450 2C19 (Homo sapiens) (UniProt P33261). The experiment in a line: Cytochrome panel assay with activity outcomes. The conditions noted are these: recombinant CYP, pro-luciferin dealkylation, luminescence, p450-cyp2c19; series mostly up to 57.1 µM; activity, negative = inhibition: at the top concentration.
Cytochrome P450 2C19 (Homo sapiens), sequence (P33261 whole entry, looked up): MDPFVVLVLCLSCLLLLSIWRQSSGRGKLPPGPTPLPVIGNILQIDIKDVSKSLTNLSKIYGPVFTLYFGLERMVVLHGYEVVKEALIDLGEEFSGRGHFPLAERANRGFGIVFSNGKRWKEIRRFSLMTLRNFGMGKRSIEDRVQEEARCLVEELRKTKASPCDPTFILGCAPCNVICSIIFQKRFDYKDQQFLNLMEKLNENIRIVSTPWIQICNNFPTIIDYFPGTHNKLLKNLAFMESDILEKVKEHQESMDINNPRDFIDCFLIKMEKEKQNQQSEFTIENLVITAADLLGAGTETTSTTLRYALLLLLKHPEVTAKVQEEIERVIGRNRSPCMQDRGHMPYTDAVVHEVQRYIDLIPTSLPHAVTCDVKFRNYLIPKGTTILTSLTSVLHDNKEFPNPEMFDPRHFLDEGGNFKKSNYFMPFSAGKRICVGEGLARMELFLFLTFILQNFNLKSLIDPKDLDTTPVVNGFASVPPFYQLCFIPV
`CC(C/C=N/NC(=O)COc1cc(Cl)ccc1Cl)c1ccccc1` (stereo not drawn): the AC50 was 0.447 µM (active).

With `CCN1C(=O)[C@H]2[C@@H]3[C@H](O)C=CC(=O)[C@H]3CC[C@H]2C1=O`, the activity, negative = inhibition is -2.48% [at 11.4 µM].

On to `NNC(=O)[C@@H](O)[C@H](O)[C@H](O)CO`, for which the activity, negative = inhibition was 16% [at 11.4 µM].

As for `Cc1cc(C)c(-c2cc([C@H](C)O/N=C3/[C@H]4OC4[C@@H](O)[C@H]4[C@H]3CCn3c(=O)n(-c5ccccc5)c(=O)n34)on2)c(C)c1` (stereo partly drawn), the activity, negative = inhibition is -40% [at 11.4 µM].

Take `O=C1c2ccccc2NC(c2ccc(F)cc2)N1Cc1ccco1` (stereo not drawn): the concentration at half-maximal activity (AC50) was 3.55 µM (active).

`CN(C)CCNC(=O)Cn1nc(-c2ccc(Cl)cc2)ccc1=O`: the “activity, negative = inhibition” value is -7.39%.

As to `S=C(Nc1ccc2cn[nH]c2c1)Nc1ccc2cn[nH]c2c1`, the AC50 was 1 µM (active).

With `CCCCSc1nnc(-c2ccc(C)cc2)n1C`, the AC50 is 14.1 µM (active).

As to `O=C(O)c1cc(-c2ccc(-c3ccc(-c4cc(C(=O)O)c5cc(Cl)ccc5n4)cc3)cc2)nc2ccc(Cl)cc12`, the “activity, negative = inhibition” value is -23.2% [at 11.4 µM].

For `Cc1ccc(C)c(-c2nn(-c3cc(N4CCN(CCO)CC4)ccc3[N+](=O)[O-])c(=O)c3ccccc23)c1`, the “activity, negative = inhibition” value was -101%.

Take `CC(C)=CCC1=C(OCC(=O)O)C(=O)c2ccccc2C1=O`: the AC50 is 1.26 µM (active).

Take `CN(C)C(=O)c1ccc(-c2ccc3ncnc(N(C)C)c3c2)cc1`: the “activity, negative = inhibition” value is -35.4%.

For the molecule `CCOc1ccc(OCCOc2ncnc3ccccc23)cc1`, the AC50 is 10 µM (active).

On to `O=C(CC1C(=O)NCCN1C(=S)Nc1ccccc1)Nc1ccc2c(c1)OCCO2` (stereo not drawn), for which the AC50 is 11.2 µM (active).

On to `O=C(C/C=N/OCc1ccc(F)cc1Cl)c1cnc(-c2ccccc2)s1`, for which the concentration at half-maximal activity (AC50) is 1.26 µM (active).

`Cc1cccc2cc(=O)[nH]c(C)c12`: the “activity, negative = inhibition” value is -20%.

Consider `O[C@H](CN1CCN(c2cccc(Cl)c2)CC1)C(c1ccccc1)c1ccccc1`, for which the “activity, negative = inhibition” value was -35.5%.

`CC(=O)N1CCC2(CC1)CCN(C(=O)Nc1cccc(F)c1)CC2`: the “activity, negative = inhibition” value was -4.74%.

For the molecule `Cc1cc([C@](C)(N)C(=O)O)ccc1P(=O)(O)O`, the “activity, negative = inhibition” value was 0.228%.

With `CC(O)(CS(=O)(=O)Cc1ccccc1Cl)C(=O)Nc1cccc(C(F)(F)F)c1` (stereo not drawn), the AC50 is 2.82 µM (active).

In the case of `Cc1ccc(S(=O)(=O)N[C@@H]2COC(=O)C/C=C\[C@H](C)COC(=O)N[C@@H](C)C(=O)C/C=C\[C@H]2C)cc1`, the “activity, negative = inhibition” value is -6.82% [at 11.4 µM].

`O=C(Nc1cccc(NC(=O)c2ccc(-c3cccc(Br)c3)o2)c1)c1ccco1`: the AC50 was 2.51 µM (active).

For `Cc1ccc(NC(=O)CN2CCC(NC(=O)Cc3ccccc3)CC2)cc1C`, the AC50 was 0.0178 µM (active).

Regarding `COc1ccc(/C=N/NC(N)=S)cc1OC(=O)c1cccc2ccccc12`, the AC50 is 2 µM (active).

Turning to `Cc1cc(NS(=O)(=O)c2ccc(NC(=O)CN3C(=O)c4ccccc4C3=O)cc2)nc(C)n1`, the “activity, negative = inhibition” value was -23.3%.

`Cc1ccccc1NC(=S)NC(=O)c1cc(-c2ccccc2)nc2ccccc12`: the AC50 was 2.82 µM (active).

In the case of `O=C(COc1cccc(NC(=O)c2cccc([N+](=O)[O-])c2)c1)c1ccc(Br)cc1`, the AC50 is 1.26 µM (active).

As to `CN(C)c1ccc(-c2nc(N3CCNCC3)c3ccccc3n2)cc1`, the AC50 is 15.8 µM (active).

On to `S=C(NCCSCc1ccc(Cl)cc1Cl)Nc1ccccc1`, for which the AC50 is 1.12 µM (active).

Take `COc1ccc(-n2c(=O)c(-c3cccs3)nc3cnc(N4CCN(C)CC4)nc32)cc1`: the “activity, negative = inhibition” value is -21.9%.

On to `Cc1ccc(Nc2nc(Cl)nc(N(C)C#N)n2)cc1`, for which the AC50 is 25.1 µM (active).

For the molecule `COc1ccccc1C(=O)N/C(=C/c1ccc(Br)cc1)C(=O)NCC(=O)O`, the AC50 is 25.1 µM (active).

As to `CN(C)Cc1ccccc1-c1nccc(N(C)Cc2ccco2)n1`, the “activity, negative = inhibition” value was -17.9%.

For the molecule `CCCNC(=O)CC(NS(=O)(=O)c1ccc(Cl)cc1)c1ccco1` (stereo not drawn), the AC50 is 1 µM (active).

`Cc1ccccc1S(=O)(=O)c1c(C)cc(-c2ccccc2)[nH]c1=O`: the “activity, negative = inhibition” value was -7.26%.

Regarding `CCOc1ccc(NCc2nnc(SCc3ccccc3Cl)n2-c2ccccc2)cc1`, the AC50 is 2 µM (active).

As for `CN(C)Cc1ccccc1-c1cc(NCc2cccs2)ncn1`, the “activity, negative = inhibition” value was 7.11%.

On to `O=C1CC(=Nc2ccccc2)NN1c1ccccc1`, for which the concentration at half-maximal activity (AC50) is 5.62 µM (active).

Turning to `COc1ccc(CNc2ncnc3ccc(-c4ccc(C(=O)N(C)C)cc4)cc23)c(OC)c1`, the AC50 was 15.8 µM (active).

Take `COCCCNC(=O)c1c(N)n(/N=C/c2ccccn2)c2nc3ccccc3nc12`: the AC50 is 10 µM (active).

Turning to `CC(C)(C)NS(=O)(=O)c1ccc(NC(=O)c2cc(-c3ccccc3)nc3ccccc23)cc1`, the AC50 was 2.82 µM (active).

As for `O=C(N/N=C/c1ccc(Cl)cc1Cl)Nc1ccccc1`, the half-maximal activity concentration (AC50) is 2.82 µM (active).

With `c1ccc(CCc2cccnc2)nc1`, the activity, negative = inhibition is -11.1% [at 11.4 µM].

On to `COc1cccc(CNC(=O)C2CCN(S(=O)(=O)N3CCCCC3)CC2)c1`, for which the “activity, negative = inhibition” value is -23.7%.

Turning to `O=c1c([N+](=O)[O-])cc(C(F)(F)F)cn1Cc1c(Cl)cccc1Cl`, the AC50 was 7.08 µM (active).

As for `CS(=O)(=O)Nc1cccc(-c2ccc3ncnc(N4CCOCC4)c3c2)c1`, the “activity, negative = inhibition” value was -21.5%.

`CC(Oc1ccc(Cl)cc1)c1ccnn1S(=O)(=O)c1ccccc1` (stereo not drawn): the AC50 is 0.501 µM (active).

Consider `c1cc(NNc2cccc(-c3nn[nH]n3)c2)cc(-c2nn[nH]n2)c1`, for which the activity, negative = inhibition was 14.6% [at 11.4 µM].

As to `O=C(Cc1ccc(Br)cc1)Nc1ccccc1Sc1ccccc1`, the AC50 was 0.178 µM (active).

On to `Cc1cc(C)c2c(-n3cccc3)n[nH]c2n1`, for which the AC50 was 5.01 µM (active).

Turning to `COCC(=O)N1CCC2(CC1)CCN(C(=O)NC(C)C)CC2`, the “activity, negative = inhibition” value is -30.3%.

As to `CCCC/C=C/C(NC(=O)c1ccccc1)c1ccccc1` (stereo not drawn), the AC50 was 7.94 µM (active).

Consider `CCNc1ccc(Br)cc(C(=O)/C=C/c2ccc3c(c2)OCO3)c1=O`, for which the AC50 is 3.98 µM (active).

As to `COc1ccc2[nH]cc(CCNc3ncnc4ccc(-c5ccoc5)cc34)c2c1`, the AC50 was 7.94 µM (active).

As to `c1ccc(CNc2ncncc2-c2ccc3c(c2)OCO3)cc1`, the AC50 is 0.501 µM (active).

For the molecule `Cc1[nH]n(C(C)(C)C)c(=O)c1Sc1ccc(Cl)cc1`, the concentration at half-maximal activity (AC50) is 3.98 µM (active).

For `CCc1nc(SCC(=O)c2ccc(Cl)s2)c2oc3ccccc3c2n1`, the AC50 is 0.562 µM (active).

In the case of `CC(=O)N1c2ccc(S(=O)(=O)CCC(=O)O)cc2CC1C` (stereo not drawn), the “activity, negative = inhibition” value was -4.88%.

Turning to `CC(C)(CN)CN`, the activity, negative = inhibition was 26.4% [at 11.4 µM].

Consider `N[C@H](Cc1ccc(Cl)cc1)C(=O)O`, for which the “activity, negative = inhibition” value was 7.86%.

As for `NC(Cc1ccccc1)=NCC(=O)O`, the activity, negative = inhibition was 18.2% [at 11.4 µM].

On to `CN(Cc1ccco1)c1ncncc1-c1ccc2c(c1)OCO2`, for which the AC50 is 0.126 µM (active).

For the molecule `CC(C)(C)[Si](C)(C)c1c2c(nc3ccc(OCc4ccccc4)cc13)-c1cccc(=O)n1C2`, the “activity, negative = inhibition” value is -35.1%.

`C/C(=N/NS(=O)(=O)c1ccc(C)cc1)c1cccc(NC(=O)c2cccc(Cl)c2)c1`: the half-maximal activity concentration (AC50) is 2 µM (active).

Consider `CSc1nsc(SC)c1NC(=O)OCc1ccccc1`, for which the AC50 is 0.708 µM (active).

Turning to `Cc1ccc2c(c1)C1(SCCS1)C(=O)N2`, the AC50 was 25.1 µM (active).

Consider `CC(=O)N1CCN(c2ccccc2NC(=O)COc2ccc(Br)cc2)CC1`, for which the AC50 is 14.1 µM (active).

On to `Cc1ccc(S(=O)(=O)NCCC(=O)NCc2ccccc2)cc1`, for which the AC50 is 20 µM (active).

With `CCCN=C(N)NCCC[C@H](N)C(=O)O`, the concentration at half-maximal activity (AC50) was 2 µM (active).

Turning to `Cn1cc(-c2nc3cncnc3n(C3CC3)c2=O)c2ccccc21`, the “activity, negative = inhibition” value was -6.89%.

Regarding `CN1CCN(c2nc(-c3cccnc3)nc3ccccc23)CC1`, the “activity, negative = inhibition” value is -26.6%.

On to `CN(C)c1ncc2ncc(=O)n(C3CC3)c2n1`, for which the “activity, negative = inhibition” value was -21.5%.

`FC(F)(F)c1nnc2c(Sc3ccc(Cl)cc3)nc3ccccc3n12`: the “activity, negative = inhibition” value was -25.8%.

With `CCON=C1C(C)(C)C(C)(C)C(C)(C)C1(C)C`, the activity, negative = inhibition was -8.06% [at 11.4 µM].

Regarding `Cc1cnc(CNc2cc(-c3ccoc3)ncn2)cn1`, the “activity, negative = inhibition” value was -24.6%.

Regarding `O=C(O)CS(=O)c1ccc2c3c(cccc13)C(=O)c1ccccc1-2` (stereo not drawn), the “activity, negative = inhibition” value was -37% [at 11.4 µM].

In the case of `CN(C)/C=C/C(=O)c1ccc(Cl)cc1`, the AC50 was 11.2 µM (active).

As to `CC(C)(C)c1nc(SCC(=O)Nc2ccc3c(c2)OCCO3)c2ccccc2n1`, the AC50 is 1.78 µM (active).

With `COc1cccc(-c2cncnc2NCCN2CCOCC2)c1`, the “activity, negative = inhibition” value was -44.4%.

`CCCCCCCCC(=O)N/N=C/c1ccccn1`: the half-maximal activity concentration (AC50) is 5.01 µM (active).

Take `O=C(CSC1=NCCN1)Nc1ccccc1`: the activity, negative = inhibition is -1.95% [at 11.4 µM].

For `Cn1cccc1C(=O)N1CCC2(CC1)CN(C(=O)Nc1ccccc1)C2`, the “activity, negative = inhibition” value was -10.7%.

`Cc1cccc(CNc2cc(-c3cccc(C#N)c3)ncn2)c1`: the AC50 is 6.31 µM (active).

`COc1ccccc1N1CCN(CCCCNC(=O)c2ccc(-c3ccc(C(C)=O)cc3)cc2)CC1`: the AC50 is 15.8 µM (active).

As to `COCc1nnc(NC(=O)c2ccc(S(=O)(=O)N3CCCCCC3)cc2)o1`, the “activity, negative = inhibition” value is -18.3%.

Turning to `N[C@H](CO)C(=O)NCC(=O)O` (H-[dS]-Gly-OH), the activity, negative = inhibition was 19% [at 11.4 µM].

In the case of `COc1cccc(-c2ccc3ncnc(NC4CCNCC4)c3c2)c1`, the AC50 is 6.31 µM (active).

With `O=C(c1cc(C(F)(F)F)cc(C(F)(F)F)c1)N1CCC2(CC1)CN(Cc1ccccc1)C2`, the “activity, negative = inhibition” value was 23.7%.

Regarding `OCCN(CCO)c1ncnc2nc[nH]c12`, the activity, negative = inhibition is -23.9% [at 11.4 µM].

Take `O=C1Nc2ccccc2Nc2ncccc21`: the “activity, negative = inhibition” value is -12.3%.

As for `COn1c(SCc2ccc(C)cc2C)nc2ccccc2c1=O`, the AC50 was 3.55 µM (active).

As for `CCN(CC)c1nc(Nc2ccccc2)nc(Oc2ccc(C(=O)OC)cc2)n1`, the AC50 was 7.94 µM (active).

In the case of `O=S(=O)(c1ccc(F)cc1)N1CC2CCCN2c2ccc(C(F)(F)F)cc21` (stereo not drawn), the AC50 is 2.24 µM (active).

Values taken from PubChem BioAssay AID1851 (National Center for Advancing Translational Sciences (NCATS), 2009).
